According to PubChem BioAssay (Tox21):
Inconclusive results are not listed. The source holds several records for some structures; these can differ, active in one and inactive in another. Activity calls are given as the source filed them. Unless noted, calls come from the whole dose curve; as a rule, active = well fitted curve in the direction sought with a large enough effect in the repeat runs; inconclusive = weak or mixed curves; inactive = no such curve, though single readings can be large; an effect the other way counts as inactive or inconclusive.

How the values were obtained:
[1] = qHTS assay to identify small molecule agonists of the NFkB signaling pathway (AID 1159509; active = well fitted curve in the direction sought with a large enough effect in the signal ratio in the repeat runs, not every such curve was filed as active; the % refers to the signal ratio; note: series mostly up to about 61 µM)
Summary of the method: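 NFkB-bla ME-180 cells carry a beta-lactamase reporter under an NF-kB response element. They were plated overnight, then exposed to compounds for 5 h at 37 C. Read-out is LiveBLAzer FRET after 1.5 hr at room temperature (405 nm excitation; 460/530 nm emission).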

[2] = qHTS assay to identify small molecule agonists of the NFkB signaling pathway - cell viability counter screen (AID 1159515; calls by dose curve; note: series mostly up to about 61 µM; nearly all actives have a fitted effect of over 55% in size)
Summary of the method: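 5 hr compound treatment of NFkB-bla ME-180 cells (2,000/well, seeded overnight beforehand), followed by reporter substrate for 1.5 hr. CellTiter-Glo added afterward; luminescence after 30 min RT.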

[3] = qHTS assay to identify small molecule agonists of the endoplasmic reticulum stress response signaling pathway (AID 1159516; active = well fitted activation curve with a large enough effect in the signal ratio in the repeat runs, not every such curve was filed as active; the % refers to the signal ratio)
Summary of the method: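 Reporter HeLa cells (ESRE-beta-lactamase) underwent 5 hr compound incubation at 37 C and 5% CO2 in quantitative HTS format. Detection followed 2 hr of FRET substrate loading at room temperature.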

[4] = qHTS assay to identify small molecule agonists of the endoplasmic reticulum stress response signaling pathway - cell viability counter screen (AID 1159517; calls by dose curve; note: nearly all actives have a fitted effect of over 50% in size; note: potency is the fitted concentration of half-maximal effect)
Summary of the method: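 HeLa cells carrying an ESRE-driven beta-lactamase reporter receive compound for 5 hr at 37 C. Cell viability is then gauged with CellTiter-Glo by luminescence, 30 min at room temperature.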

[5] = qHTS assay to identify small molecule antagonists of the retinoid-related orphan receptor gamma (ROR-gamma) signaling pathway - cell viability counter screen (AID 1159520); note: nearly all actives have a fitted effect of over 50% in size
Summary of the method: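 Cytotoxicity was read from cellular ATP (CellTiter-Glo luminescence) after 16 hr at 37 C with 1 uM doxycycline induction. The inducer was added 2 hr after compound transfer to Tet-on ROR gamma CHO cells.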

[6] = target: Nuclear receptor ROR-gamma (Homo sapiens) (UniProt P51449); test: qHTS assay to identify small molecule antagonists of the retinoid-related orphan receptor gamma (ROR-gamma) signaling pathway (AID 1159521; note: nearly all actives have a fitted effect of over 50% in size; note: potency is the fitted concentration of half-maximal effect)
Summary of the method: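 Antagonist read-out: drop in luminescence (ONE-Glo) from an RORE-LUC reporter in CHO cells with doxycycline-inducible ROR-gamma; 2 hr compound pretreatment, 1 uM doxycycline, 16 hr incubation at 37 C.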

[7] = qHTS assay to identify small molecule agonists of the AP-1 signaling pathway (AID 1159526; calls by dose curve)
[8] = target: Retinoic acid receptor RXR-alpha (Homo sapiens) (UniProt P19793); test: qHTS assay to identify small molecule agonists of the RXR signaling pathway (AID 1159527; calls by dose curve; note: nearly all actives have a fitted effect of over 35% in size)
Summary of the method: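 Agonist-mode beta-lactamase reporter assay: HEK 293T RXR-alpha-UAS-bla cells treated 16 hr at 37 C with compounds, 9-cis retinoic acid as positive control. LiveBLAzer FRET substrate, 405 nm excitation, 460/530 nm emission.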

[9] = qHTS assay to identify small molecule agonists of the RXR signaling pathway - cell viability counter screen (AID 1159529); note: series mostly up to about 77 µM; nearly all actives have a fitted effect of over 50% in size
Summary of the method: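 CellTiter-Glo luminescence gave viability in the wells also read for beta-lactamase. Cells (RXR-alpha-UAS-bla HEK 293T, 2% charcoal-stripped FBS medium) had 5 hr plating, then 16 hr compound exposure at 37 C; tetraoctyl ammonium bromide served as positive control.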

[10] = qHTS assay to identify small molecule antagonists of the retinoid acid receptor (RAR) signaling pathway - cell viability counter screen (AID 1159551); note: nearly all actives have a fitted effect of over 35% in size
Summary of the method: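 Seed C3RL4 cells; next day add compound, then retinol to 1 uM final; incubate 6 h at 37 C; add CellTiter-Glo; read luminescence after 30 min at RT.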

[11] = qHTS assay to identify small molecule antagonists of the retinoic acid receptor (RAR) signaling pathway (AID 1159552; note: nearly all actives have a fitted effect of over 50% in size; note: potency is the fitted concentration of half-maximal effect)
Summary of the method: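 Luminescent RARE reporter read-out in C3RL4 cells: 6 hr co-treatment at 37 C of test compounds with retinol at 1 uM final. Cells plated overnight beforehand; luciferase reagent incubated 30 min at room temperature before reading.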

[12] = qHTS assay to identify small molecule agonists of the retinoic acid receptor (RAR) signaling pathway (AID 1159553); note: potency is the fitted concentration of half-maximal effect
Summary of the method: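 Activation of retinol signaling was monitored via a RARE luciferase reporter in C3RL4 cells. After 6 hr compound treatment at 37 C, detection reagent was added for 30 min at room temperature before luminescence reading.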

[13] = qHTS assay to identify small molecule antagonists of the vitamin D receptor (VDR) signaling pathway - cell viability counter screen (AID 743225); note: nearly all actives have a fitted effect of over 50% in size
Summary of the method: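 Cytotoxicity counter screen read by CellTiter-Glo luminescence (30 min, room temperature) in the same wells as the VDR-bla antagonist readout. HEK 293T VDR-UAS-bla cells had 16 h at 37C with compound and 3 nM (final) 1-alpha,25-dihydroxyvitamin D3, then 2 h with FRET substrate.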

[14] = qHTS assay to identify small molecule agonists of the AP-1 signaling pathway - cell viability counter screen (AID 1159525; calls by dose curve; note: nearly all actives have a fitted effect of over 55% in size)
Summary of the method: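 Luminescent ATP readout (Cell Titer Glo, 30 min RT), normalised to DMSO and tetra n-octyl ammonium bromide controls. Cells were ME-180 AP-1-bla in 0.5% dialyzed FBS Opti-MEM, with a 5 h, 37 °C compound exposure.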

[15] = qHTS assay to identify small molecule antagonists of the estrogen related receptor (ERR) signaling pathway - cell viability counter screen (AID 1224818);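 note: series mostly up to about 46 µM; viability measured after 17.5 h of compound exposure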
Summary of the method: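 In the same ERR cell assay, compound-treated wells (17.5 h, 37 C) were multiplexed with a fluorogenic viability reagent, CellTiter-Fluor, read after 30 min to flag cytotoxic substances.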

[16] = qHTS assay to identify small molecule antagonists of the estrogen related receptor signaling pathway with the pleiotropic PPARgamma coactivator (PGC) cell viability counter screen (AID 1224822; note: series mostly up to about 46 µM)
Summary of the method: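 Compounds in DMSO, with positive and negative controls, were applied to PGC/ERR cells (2,000/well) and left 17.5 h at 37 C before CellTiter-Fluor detection.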

Measured: Potency

Sequence of Retinoic acid receptor RXR-alpha (Homo sapiens) (P19793 whole entry, looked up): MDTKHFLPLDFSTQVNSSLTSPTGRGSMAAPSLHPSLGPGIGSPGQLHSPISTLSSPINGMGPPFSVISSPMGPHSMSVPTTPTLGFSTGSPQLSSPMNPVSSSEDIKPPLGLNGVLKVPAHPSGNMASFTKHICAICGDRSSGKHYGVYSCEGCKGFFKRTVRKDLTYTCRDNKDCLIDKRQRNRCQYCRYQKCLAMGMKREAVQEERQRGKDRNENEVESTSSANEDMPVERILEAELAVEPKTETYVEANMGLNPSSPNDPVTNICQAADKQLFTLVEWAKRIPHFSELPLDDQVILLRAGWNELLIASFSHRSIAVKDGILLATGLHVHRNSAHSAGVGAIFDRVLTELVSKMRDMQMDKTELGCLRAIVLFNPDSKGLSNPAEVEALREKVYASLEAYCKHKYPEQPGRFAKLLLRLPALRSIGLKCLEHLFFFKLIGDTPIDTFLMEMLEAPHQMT

O=[N+]([O-])c1cccc(CCl)c1
not listed: [13] | [14] | [15] | [16]
inactive: all other assays above

N[C@@H](Cc1ccc(Oc2cc(I)c(O)c(I)c2)c(I)c1)C(=O)O
not listed: [10] | [14] | [15] | [16]
inactive: all other assays above

CCN(CCO)CCn1c(Cc2ccccc2)nc2c1c(=O)n(C)c(=O)n2C
not listed: [4] | [9] | [15] | [16]
inactive: all other assays above

N#CN
not listed: [4] | [9] | [15] | [16]
inactive: all other assays above

ClCC1CO1 (configuration not stated)
not listed: [10] | [14] | [15] | [16]
inactive: all other assays above

C[C@H]1CCCC(=O)CCC/C=C/c2cc(O)cc(O)c2C(=O)O1
20.9 µM (active) and inactive: [6]
not listed: [4] | [11] | [12] | [15] | [16]
inactive: all other assays above

CCCOC(=O)c1cncn1C(C)c1ccccc1 (configuration not stated)
not listed: [4] | [10] | [15] | [16]
inactive: all other assays above

COc1ccccc1OC
not listed: [10] | [14] | [15] | [16]
inactive: all other assays above

CN=CNc1ccc(C)cc1C
not listed: [8] | [9] | [14] | [15] | [16]
inactive: all other assays above

S=C=S
not listed: [14] | [15] | [16]
inactive: all other assays above

CN(C)C(=O)Oc1cc(OC(=O)N(C)C)cc(C(O)CNC(C)(C)C)c1 (configuration not stated)
not listed: [4] | [9] | [15] | [16]
inactive: all other assays above

ClCCN1CCCC1
not listed: [14] | [15] | [16]
inactive: all other assays above

O=P(O)(O)c1ccccc1
not listed: [4] | [15] | [16]
inactive: all other assays above

CNC(=O)Oc1ccccc1C(C)C
not listed: [8] | [10] | [15] | [16]
inactive: all other assays above

CC1N=C(N)OC1c1ccccc1 (configuration not stated)
not listed: [4] | [15] | [16]
inactive: all other assays above

O=C(O)C(Cl)Br (configuration not stated)
not listed: [13] | [14] | [15] | [16]
inactive: all other assays above

c1cncc([C@@H]2CCCCN2)c1
not listed: [4] | [12] | [15] | [16]
inactive: all other assays above

C[C@H](N)C(=O)c1ccccc1
not listed: [4] | [15] | [16]
inactive: all other assays above

CC(C)(C)C(=O)C(Cl)Cl
not listed: [4] | [13] | [15] | [16]
inactive: all other assays above

CCC(=O)c1ccc(Cl)cc1
not listed: [14] | [15] | [16]
inactive: all other assays above

CN1C(=O)COc2c(C(=O)NC3CN4CCC3CC4)cc(Cl)cc21 (configuration not stated)
not listed: [8] | [10] | [15] | [16]
inactive: all other assays above

O=CCCl
not listed: [14] | [15] | [16]
inactive: all other assays above

N[C@@H]1C[C@H]1c1ccccc1
not listed: [8] | [9] | [15] | [16]
inactive: all other assays above

ClC1=C(Cl)C2(Cl)C(CBr)CC1(Cl)C2(Cl)Cl (configuration not stated)
54.9 µM (active) and inactive: [4]
54.5 µM (active) and inactive: [11]
not listed: [7] | [8] | [15] | [16]
inactive: all other assays above

COc1ccc(CN2CCNCC2)c(OC)c1OC
not listed: [3] | [10] | [15] | [16]
inactive: all other assays above

COc1ccc2c(C(=O)c3ccc(Cl)cc3)c(C)n(CC(=O)O)c2c1
not listed: [3] | [4] | [15] | [16]
inactive: all other assays above

CCOC(=O)COc1ccc(Cl)cc1Cl
not listed: [3] | [8] | [9] | [12] | [15] | [16]
inactive: all other assays above

Cc1ccc(-c2nc3ccc(C)cn3c2CC(=O)N(C)C)cc1
active: [12] 23.7 µM
not listed: [3] | [15] | [16]
inactive: all other assays above

CCC(=O)OC1(c2ccccc2)CCN(C)CC1
not listed: [3] | [15] | [16]
inactive: all other assays above

CCOC(=O)c1ncn2c1CN(C)C(=O)c1c(I)cccc1-2
not listed: [4] | [14] | [15] | [16]
inactive: all other assays above

O=C(Cl)C(Cl)Cl
not listed: [3] | [8] | [15] | [16]
inactive: all other assays above

CCCC(C)C1(CC)C(=O)N=C(S)NC1=O (configuration not stated)
not listed: [3] | [15] | [16]
inactive: all other assays above

CC1NCCOC1c1ccccc1 (configuration not stated)
not listed: [3] | [10] | [15] | [16]
inactive: all other assays above

CCOP(=S)(OCC)SCCl
not listed: [3] | [9] | [15] | [16]
inactive: all other assays above

COC1=CC(=O)O[C@@H](/C=C/c2ccccc2)C1
active: [12] 24.7 µM
not listed: [3] | [9] | [10] | [15] | [16]
inactive: all other assays above

C=C1C[C@@H]2[C@H](CC[C@]3(C)C(=O)CC[C@@H]23)[C@@]2(C)C=CC(=O)C=C12
not listed: [3] | [15] | [16]
inactive: all other assays above

Clc1nc(Cl)nc(Nc2ccccc2Cl)n1
not listed: [3] | [15] | [16]
inactive: all other assays above

NCC1(CC(=O)O)CCCCC1
not listed: [3] | [13]
inactive: all other assays above

CCC1(c2cccc(O)c2)CCCCN(C)C1 (configuration not stated)
not listed: [4] | [8] | [15] | [16]
inactive: all other assays above
